SENP6 inh = blocks the human protease SENP6; Recombinant SENP6 catalytic domain, aminoluciferin luminescence; inhibition, % at 10 µM; AID 2599; Q9GZR1; actives 1.8% (n = 330,000);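 active = inhibition above about 50% at the single tested dose, limit read from the data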;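 also: plate controls were DMSO wells with enzyme for no effect and DMSO wells lacking enzyme for full effect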
Target sequence (Q9GZR1 628-1112 limits assumed): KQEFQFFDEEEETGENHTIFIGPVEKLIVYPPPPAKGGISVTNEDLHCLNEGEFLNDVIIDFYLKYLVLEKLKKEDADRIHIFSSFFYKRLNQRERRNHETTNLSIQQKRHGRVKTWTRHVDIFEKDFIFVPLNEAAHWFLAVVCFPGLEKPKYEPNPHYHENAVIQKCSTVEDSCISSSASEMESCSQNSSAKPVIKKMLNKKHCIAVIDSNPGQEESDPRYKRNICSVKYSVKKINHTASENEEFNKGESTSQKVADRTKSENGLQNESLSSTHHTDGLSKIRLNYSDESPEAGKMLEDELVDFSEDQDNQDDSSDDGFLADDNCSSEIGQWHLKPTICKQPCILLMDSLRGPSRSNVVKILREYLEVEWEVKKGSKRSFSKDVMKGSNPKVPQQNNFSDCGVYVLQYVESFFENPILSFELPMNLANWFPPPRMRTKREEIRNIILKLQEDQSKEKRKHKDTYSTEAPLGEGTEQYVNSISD
SENP7 inh = SENP7 protease inhibition. recombinant SENP7, Z-RLRGG-aminoluciferin luminescence, 40 min. inhibition, % at 5 µM. actives 1.5% (n = 330,000);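 active = inhibition above about 50% at the single test dose, limit read from the data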;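 also: plate controls were DMSO with enzyme for no effect and no enzyme buffer wells for full effect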
LGR2 antag = inhibitors of bursicon-induced Drosophila LGR2 receptor cAMP signaling | HEK293 LGR2, CRE-luciferase, bursicon-stimulated, 4 h | inhibition, % at 9.99 µM | actives 0.35% (n = 380,000);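 active = drop in luminescence signal, shown as inhibition above about 50% in the replicate tests, limit read from the data, passing the limit was not always enough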;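 also: agonist challenge used bursicon conditioned medium at about half maximal strength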
SENP8 block-1 = inhibitors of human SENP8 protease; Q96LD8; recombinant SENP8, Nedd8 substrate fluorescence; inhibition, % at 20 µM; actives 0.64% (n = 360,000); in the data active = inhibition mostly above about 40%, no sharp cut-off; inactive = mostly below about 27%
HSP90 refold inh = HSP90 refolding inhibition in rabbit reticulocyte lysate; luciferase refolding luminescence, 3 h; inhibition, % at 5.6 µM; actives 0.91% (n = 290,000);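 active = inhibition above the screen-wide mean plus 3 SD, computed separately per campaign, cut at about 16% in these data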;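 also: 0% = DMSO wells and 100% = 60 µM geldanamycin wells; inhibitors lower the luminescence because luciferase stays unfolded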
SENP8 block-2 = blocks the human protease SENP8; purified SENP8, Z-RLRGG-aminoluciferin cleavage, luminescence; inhibition, % at 10 µM; actives 1.2% (n = 330,000); in the data active = inhibition above about 50%
HSP90 inh confirm = HSP90 inhibition, confirmation assay | inhibition, % at 5.9 µM | shares compounds with HSP90 refold inh | actives 64% (n = 2,300) | rabbit reticulocyte lysate, luciferase refolding luminescence, 3 h; in the data active = inhibition above about 18%;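 also: 0% = vehicle wells and 100% = reference inhibitor wells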
luciferase ctr = blocks native firefly luciferase in HSP90 counter-screen; shares compounds with HSP90 refold inh; purified native firefly luciferase, luminescence; inhibition, % at 5.9 µM; actives 48% (n = 2,300);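 active = inhibition above the mean inhibition of all tested sample wells plus 3 SD, cut at about 10% in these data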;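 also: 0% = DMSO with luciferase and 100% = wells lacking luciferase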
SENP8 conf-1 = confirmation of human SENP8 protease inhibitors; shares compounds with SENP7 inh; Recombinant SENP8, Z-RLRGG-aminoluciferin luminescence, 60 min; inhibition, % at 12.5 µM; actives 40% (n = 6,200); AID 488912;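 active = mean inhibition across replicates above about 50%, limit read from the data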
SENP6 conf = confirmation of human SENP6 protease inhibitors; shares compounds with SENP7 inh; recombinant SENP6, Z-RLRGG-aminoluciferin luminescence; inhibition, % at 12.5 µM; actives 58% (n = 6,200); AID 488915
SENP7 confirm = human SENP7 inhibition, confirmed; inhibition, % at 12.5 µM; actives 69% (n = 6,200); shares compounds with SENP7 inh; recombinant SENP7, Z-RLRGG-aminoluciferin luminescence, 40 min
Casp3 SENP sel = caspase-3 inhibition (SENP selectivity assay); purified caspase-3, Z-DEVD-aminoluciferin luminescence, 60 min; actives 60% (n = 6,200); shares compounds with SENP7 inh; inhibition, % at 12.5 µM;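 active = mean inhibition above about 50%, limit read from the data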;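 also: plate controls were enzyme with DMSO for no effect and wells without caspase-3 for full effect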
Luc interf = interferes with luciferase luminescence in SENP counter-screen | Pre-incubated SENP8/Z-RLRGG-aminoluciferin, luciferase luminescence interference | inhibition, % at 12.5 µM | AID 488919 | shares compounds with SENP7 inh | actives 39% (n = 6,200);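 active = mean inhibition above about 50% when retested at one dose, limit read from the data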;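 also: plate controls were DMSO wells with completed reaction for no effect and substrate without enzyme for full effect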
SENP8 conf-2 = SENP8 (human) inhibition, single concentration confirmation. shares compounds with SENP8 block-1. inhibition, % at 25 µM. actives 15% (n = 1,400). purified SENP8, Nedd8-AMC/pro-Nedd8 cleavage fluorescence, 30 min; in the data active = inhibition mostly above about 39%, no sharp cut-off; inactive = mostly below about 34%
Numbers without * were called inactive. Compounds with a hit are over-represented: about 2.3% of the library has one in this group of screens.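 The calls were made as follows, unless noted: active = mean inhibition above about 50% in the one-dose retest (limit read from the data); inactive = the rest.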

How did Cc1ccc(NC(=O)Nc2ccc(F)cc2)nc1 do in these assays?
SENP6 inh: 8.2; SENP7 inh: 12.3; SENP8 block-1: 27.2; HSP90 refold inh: -4.7; SENP8 block-2: -10.7

What do the screens show for `O=C(c1cc(-c2ccc3c(c2)OCO3)on1)N1CCCCC1`?
SENP6 inh: 77.9*; SENP7 inh: 71.9*; LGR2 antag: 48.8; SENP8 block-1: -10.0; HSP90 refold inh: 35.7*; SENP8 block-2: 65.6*; HSP90 inh confirm: 58.4*; luciferase ctr: 55.2*; SENP8 conf-1: 34.4; SENP6 conf: 74.2*; SENP7 confirm: 92.6*; Casp3 SENP sel: 68.2*; Luc interf: 7.5

What do the screens show for `O=C(NC(=S)Nc1cccc2c(O)cccc12)c1ccccc1[N+](=O)[O-]`?
SENP6 inh: 47.7; SENP7 inh: 6.1; LGR2 antag: 17.6; SENP8 block-1: 47.1*; HSP90 refold inh: 35.1*; SENP8 block-2: 35.3; HSP90 inh confirm: 9.3; luciferase ctr: 3.7; SENP8 conf-2: 14.7

Results for O=C(/C=C/c1ccccc1Cl)Nc1ccc2c(c1)C(=O)NC2=O ?
SENP6 inh: 8.2; SENP7 inh: 4.9; LGR2 antag: -4.2; SENP8 block-1: -382.6; HSP90 refold inh: -3.2; SENP8 block-2: -7.9

How did Nc1ccc(Cc2ccc(N)c(O)c2)cc1O do in these assays?
LGR2 antag: 4.7; SENP8 block-1: 47.6*; HSP90 refold inh: 24.5*; HSP90 inh confirm: 13.6; luciferase ctr: -6.1; SENP8 conf-2: 12.4

Results for O=C(/C=C/c1ccccc1Cl)Nc1cccc(O)c1 ?
SENP6 inh: 97.8*; SENP7 inh: 95.9*; LGR2 antag: -51.0; SENP8 block-1: 13.1; HSP90 refold inh: 22.9*; SENP8 block-2: 93.9*; HSP90 inh confirm: 35.8*; luciferase ctr: 14.8*; SENP8 conf-1: 96.1*; SENP6 conf: 97.0*; SENP7 confirm: 101.6*; Casp3 SENP sel: 90.7*; Luc interf: 96.4*

Results for CCCC#Cc1ccc2c(c1)O[C@@H](CN(C)C)[C@H](C)CN([C@@H](C)CO)S2(=O)=O ?
LGR2 antag: 19.8

What do the screens show for `C=CCOC(=O)c1sc(NC(=O)c2ccc(OC)cc2)nc1C`?
SENP6 inh: -29.9; SENP7 inh: 68.8*; LGR2 antag: -36.2; SENP8 block-1: -125.8; HSP90 refold inh: 54.6*; SENP8 block-2: 1.0; HSP90 inh confirm: 60.3*; luciferase ctr: -10.9; SENP8 conf-1: 14.4; SENP6 conf: 16.3; SENP7 confirm: 25.2; Casp3 SENP sel: 14.9; Luc interf: 4.4

What do the screens show for `Oc1ccccc1C=Nc1cccc2ccccc12`?
SENP6 inh: 49.5; SENP7 inh: 20.9; LGR2 antag: -0.3; SENP8 block-1: -284.9; HSP90 refold inh: 11.3; SENP8 block-2: 41.0

Results for O=C(Oc1ccc[nH]c1=O)c1ccccc1 ?
SENP8 block-1: 12.8

Bioassay records: PubChem, several laboratories
